# PubChem BioAssay (EPA / NIEHS)
# “And” between values parts separate entries of the source, which are not always exact repeats. Equal values may be shown once. Inconclusive results are not listed. The source made the active and inactive calls. The calls were made as follows, unless noted: active = hit-call score of the fitted dose curve at least 0.9, where 1 is the maximum; inactive = score below 0.9.
# Experiments:
# [1] = read-out: Monokine induced gamma interferon (MIG), CXCL9 (gene 4283); test: BSK_SAg_MIG: BioMAP Diversity Plus: SAg Assay for Monokine induced gamma interferon (MIG) Biomarker Activity (AID 2283092); conditions: primary human HUVEC with PBMC; actives raise or lower the signal
# How it was run: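 HUVEC plus human PBMC co-culture, chemicals dosed and MIG (CXCL9) quantified by ELISA at 24 h. Bidirectional curve fitting against DMSO as negative control and baseline, so both gain and loss of signal count as activity.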
# [2] = BSK_SAg_PBMCCytotoxicity: PBMC Cytotoxicity Assessment in the BioMAP Diversity Plus: SAg Assay (AID 2283093); conditions: primary human HUVEC with PBMC;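 also: PBMC viability measured as Alamar Blue reduction fluorescence at 546/580 nm; fitted both ways against DMSO so a hit may be loss or gain of signal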;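 as to AC50: PBMC superantigen activated with SEB plus TSST-1 one hour after compound addition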
# How it was run: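 Human umbilical vein endothelial cells co-cultured with PBMC; PBMC (75,000/well) pre-treated with compound 1 h, then activated with SEB and TSST-1 (20 ng/mL final each) for 90 h. Alamar Blue added 6 h, fluorescence 546/580 nm; bidirectional fit versus DMSO.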
# [3] = read-out: Interleukin-8 (IL8), CXCL8 (gene 3576); test: BSK_SAg_IL8: BioMAP Diversity Plus: SAg Assay for Interleukin-8 (IL8) Biomarker Activity (AID 2283094); conditions: primary human HUVEC with PBMC; actives raise or lower the signal
# How it was run: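 Human umbilical vein endothelial cells co-cultured with PBMC, stimulated with superantigen; IL-8 measured by ELISA 24 h after chemical dosing. Bidirectional fitting versus DMSO; SRB staining in parallel cultures tracks cytotoxicity.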
# [4] = BSK_SAg_Proliferation: Cell Proliferation Assessment in the BioMAP Diversity Plus: SAg Assay (AID 2283095); conditions: primary human HUVEC with PBMC
# How it was run: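 Human umbilical vein endothelial cells co-cultured with PBMC; sulforhodamine B total-protein staining (0.1% SRB after 10% TCA fixation, absorbance 560 nm) at 96 h in sub-confluent culture. Fitted bidirectionally against DMSO.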
# [5] = BSK_SAg_SRB: Viability Assessment in the BioMAP Diversity Plus: SAg Assay (AID 2283096); conditions: primary human HUVEC with PBMC;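 also: cells read one day after compound addition; hits may be either gain or loss of signal compared with DMSO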
# How it was run: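 Endothelial/PBMC primary human co-culture; compound 24 h; fix 10% TCA, stain 0.1% SRB, A560; protein content as cytotoxicity proxy; bidirectional curve fit, DMSO = baseline.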
# [6] = target: human CYP2A6, CYP2A6 (gene 1548) (UniProt P11509); test: NVS_ADME_hCYP2A6: NovaScreen (NVS) CYP450-related Enzyme Activity (ADME) Assay for human CYP2A6 (AID 2283099; active = hit-call score of the fitted dose curve at least 0.9, where 1 is the maximum)
# Chain of human CYP2A6, CYP2A6 (gene 1548) (P11509 whole entry, looked up): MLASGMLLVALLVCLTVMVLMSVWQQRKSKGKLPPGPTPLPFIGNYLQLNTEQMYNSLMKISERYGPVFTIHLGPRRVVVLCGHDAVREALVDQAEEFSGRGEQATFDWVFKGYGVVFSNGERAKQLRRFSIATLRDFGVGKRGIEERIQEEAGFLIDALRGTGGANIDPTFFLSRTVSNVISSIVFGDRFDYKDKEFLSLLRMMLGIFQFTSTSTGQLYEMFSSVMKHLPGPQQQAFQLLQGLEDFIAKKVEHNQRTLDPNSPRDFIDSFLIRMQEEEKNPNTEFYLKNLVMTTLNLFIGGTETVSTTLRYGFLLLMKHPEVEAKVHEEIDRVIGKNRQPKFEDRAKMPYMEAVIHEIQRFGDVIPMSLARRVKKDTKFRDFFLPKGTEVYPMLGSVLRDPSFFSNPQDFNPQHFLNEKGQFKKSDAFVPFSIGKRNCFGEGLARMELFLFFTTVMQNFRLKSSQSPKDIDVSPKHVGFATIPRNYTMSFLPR
# How it was run: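 Compounds screened at 10 uM (duplicate) and, if active, titrated to a 20 uM top concentration against insect-cell-expressed CYP2A6. Loss of fluorescent product signal after 0.5 h, relative to acetonitrile baseline, indicates inhibition.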
# [7] = target: human CYP2B6, CYP2B6 (gene 1555) (UniProt P20813); test: NVS_ADME_hCYP2B6: NovaScreen (NVS) CYP450-related Enzyme Activity (ADME) Assay for human CYP2B6 (AID 2283101; active = hit-call score of the fitted dose curve at least 0.9, where 1 is the maximum)
# Chain of human CYP2B6, CYP2B6 (gene 1555) (P20813 whole entry, looked up): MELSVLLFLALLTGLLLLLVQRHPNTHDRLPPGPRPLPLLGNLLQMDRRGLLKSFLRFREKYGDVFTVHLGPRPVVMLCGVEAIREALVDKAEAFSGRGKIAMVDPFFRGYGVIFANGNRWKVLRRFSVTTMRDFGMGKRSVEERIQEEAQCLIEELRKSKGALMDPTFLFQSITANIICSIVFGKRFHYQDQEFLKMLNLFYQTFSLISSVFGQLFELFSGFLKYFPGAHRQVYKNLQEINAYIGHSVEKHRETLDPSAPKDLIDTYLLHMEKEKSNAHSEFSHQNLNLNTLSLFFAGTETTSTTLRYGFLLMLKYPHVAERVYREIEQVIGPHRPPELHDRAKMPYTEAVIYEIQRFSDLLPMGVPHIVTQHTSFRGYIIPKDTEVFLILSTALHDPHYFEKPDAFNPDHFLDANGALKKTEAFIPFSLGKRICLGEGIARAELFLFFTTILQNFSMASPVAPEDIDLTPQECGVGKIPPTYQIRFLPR
# How it was run: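 Recombinant human CYP2B6 with fluorogenic substrate, read by fluorescence intensity 1 h after dosing. Primary screen in duplicate at 10 uM, actives followed in concentration series; signal loss relative to acetonitrile control.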
# [8] = target: human CYP1A2, CYP1A2 (gene 1544) (UniProt P05177); test: NVS_ADME_hCYP1A2: NovaScreen (NVS) CYP450-related Enzyme Activity (ADME) Assay for human CYP1A2 (AID 2283102; active = hit-call score of the fitted dose curve at least 0.9, where 1 is the maximum;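 as to AC50: potency for inhibition since loss of fluorescence marks reduced CYP1A2 activity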)
# Chain of human CYP1A2, CYP1A2 (gene 1544) (P05177 whole entry, looked up): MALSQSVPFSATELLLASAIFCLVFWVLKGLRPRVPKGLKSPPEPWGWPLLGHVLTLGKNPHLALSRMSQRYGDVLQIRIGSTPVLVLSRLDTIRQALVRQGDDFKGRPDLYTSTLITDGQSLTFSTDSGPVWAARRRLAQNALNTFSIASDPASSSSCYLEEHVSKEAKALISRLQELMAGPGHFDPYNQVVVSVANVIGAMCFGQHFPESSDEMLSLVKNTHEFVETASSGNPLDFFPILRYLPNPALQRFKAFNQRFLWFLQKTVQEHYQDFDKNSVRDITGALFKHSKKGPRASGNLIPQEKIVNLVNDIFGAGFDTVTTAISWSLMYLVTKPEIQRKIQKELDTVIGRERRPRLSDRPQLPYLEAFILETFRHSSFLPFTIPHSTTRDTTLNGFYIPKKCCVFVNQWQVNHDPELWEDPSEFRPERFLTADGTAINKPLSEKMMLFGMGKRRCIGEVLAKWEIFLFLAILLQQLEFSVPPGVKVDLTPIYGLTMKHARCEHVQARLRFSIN
# How it was run: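 Enzyme activity of insect-cell-expressed human CYP1A2 measured by fluorescence 0.5 h after compound addition, relative to acetonitrile. Compounds first tested in duplicate at 10 uM, actives followed up in concentration series.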
# [9] = target: human CYP2D6, CYP2D6 (gene 1565) (UniProt P10635); test: NVS_ADME_hCYP2D6: NovaScreen (NVS) CYP450-related Enzyme Activity (ADME) Assay for human CYP2D6 (AID 2283107; active = hit-call score of the fitted dose curve at least 0.9, where 1 is the maximum)
# Chain of human CYP2D6, CYP2D6 (gene 1565) (P10635 whole entry, looked up): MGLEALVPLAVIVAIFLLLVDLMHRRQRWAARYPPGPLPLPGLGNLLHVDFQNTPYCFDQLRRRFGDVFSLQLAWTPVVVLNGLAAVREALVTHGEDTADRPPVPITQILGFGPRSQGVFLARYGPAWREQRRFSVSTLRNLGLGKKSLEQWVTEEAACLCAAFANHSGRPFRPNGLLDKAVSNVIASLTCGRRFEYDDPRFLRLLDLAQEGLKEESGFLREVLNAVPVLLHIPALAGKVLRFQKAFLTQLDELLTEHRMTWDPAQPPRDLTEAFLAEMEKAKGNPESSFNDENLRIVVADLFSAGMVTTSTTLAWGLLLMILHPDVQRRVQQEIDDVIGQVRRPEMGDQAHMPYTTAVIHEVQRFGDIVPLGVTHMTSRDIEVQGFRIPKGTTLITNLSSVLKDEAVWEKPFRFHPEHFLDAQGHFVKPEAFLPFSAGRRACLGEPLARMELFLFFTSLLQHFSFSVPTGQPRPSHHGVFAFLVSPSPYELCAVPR
# How it was run: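 Fluorescence readout of recombinant CYP2D6 (insect-cell derived) activity after 1 h incubation with test chemical. Acetonitrile served as baseline, loss-of-signal direction. Single-concentration duplicate screening at 10 uM preceded concentration-response retesting.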
# [10] = target: human CYP2C9, CYP2C9 (gene 1559) (UniProt P11712); test: NVS_ADME_hCYP2C9: NovaScreen (NVS) CYP450-related Enzyme Activity (ADME) Assay for human CYP2C9 (AID 2283108; active = hit-call score of the fitted dose curve at least 0.9, where 1 is the maximum)
# Chain of human CYP2C9, CYP2C9 (gene 1559) (P11712 whole entry, looked up): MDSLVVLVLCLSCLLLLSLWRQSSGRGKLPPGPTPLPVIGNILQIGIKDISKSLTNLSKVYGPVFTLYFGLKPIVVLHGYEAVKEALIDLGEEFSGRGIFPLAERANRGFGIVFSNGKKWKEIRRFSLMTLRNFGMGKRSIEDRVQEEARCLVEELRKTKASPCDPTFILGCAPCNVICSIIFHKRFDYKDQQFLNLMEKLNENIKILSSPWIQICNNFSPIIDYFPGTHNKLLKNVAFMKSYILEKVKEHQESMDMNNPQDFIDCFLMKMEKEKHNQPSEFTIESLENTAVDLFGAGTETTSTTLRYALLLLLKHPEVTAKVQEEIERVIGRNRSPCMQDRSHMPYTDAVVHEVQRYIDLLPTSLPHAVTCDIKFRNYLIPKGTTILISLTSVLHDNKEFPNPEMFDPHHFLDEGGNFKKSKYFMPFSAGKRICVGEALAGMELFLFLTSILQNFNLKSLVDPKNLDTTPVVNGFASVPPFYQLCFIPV
# How it was run: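 Cell-free assay of recombinant human CYP2C9 produced in Sf9 cells, with enzyme activity read by fluorescence intensity 0.75 h after compound addition. Loss of signal versus an acetonitrile negative control indicates inhibition. Primary screen used 10 uM in duplicate; actives were retested in concentration series.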
# [11] = target: Cytochrome P450 2C19 (Homo sapiens) (UniProt P33261); test: NVS_ADME_hCYP2C19: NovaScreen (NVS) CYP450-related Enzyme Activity (ADME) Assay for human CYP2C19 (AID 2283113; active = hit-call score of the fitted dose curve at least 0.9, where 1 is the maximum;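 as to AC50: potency for inhibition seen as loss of fluorescent signal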)
# How it was run: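 Compounds first screened in duplicate at 10 uM, then confirmed in concentration series. Insect-cell-expressed human CYP2C19 turned over a fluorogenic substrate, and fluorescence was read after 1 h. Inhibition taken as signal loss relative to acetonitrile.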
# [12] = target: rat CYP2C11, Cyp2c11 (gene 29277) (UniProt P08683); test: NVS_ADME_rCYP2C11: NovaScreen (NVS) CYP450-related Enzyme Activity (ADME) Assay for rat CYP2C11 (AID 2283118; active = hit-call score of the fitted dose curve at least 0.9, where 1 is the maximum)
# Chain of rat CYP2C11, Cyp2c11 (gene 29277) (P08683 whole entry, looked up): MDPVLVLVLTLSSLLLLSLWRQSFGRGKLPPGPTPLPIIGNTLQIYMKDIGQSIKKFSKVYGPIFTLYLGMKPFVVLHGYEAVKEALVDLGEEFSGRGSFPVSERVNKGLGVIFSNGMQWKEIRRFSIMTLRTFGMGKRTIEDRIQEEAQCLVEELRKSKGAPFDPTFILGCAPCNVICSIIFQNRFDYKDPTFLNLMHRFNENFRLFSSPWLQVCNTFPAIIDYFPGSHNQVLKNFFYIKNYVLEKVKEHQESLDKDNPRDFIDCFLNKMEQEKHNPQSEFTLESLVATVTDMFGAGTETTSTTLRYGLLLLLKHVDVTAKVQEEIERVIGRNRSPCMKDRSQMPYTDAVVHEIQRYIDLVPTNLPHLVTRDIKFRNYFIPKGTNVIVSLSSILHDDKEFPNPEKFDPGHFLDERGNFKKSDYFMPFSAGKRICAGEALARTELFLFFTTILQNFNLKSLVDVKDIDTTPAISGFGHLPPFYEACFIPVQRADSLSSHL
# How it was run: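 Cell-free recombinant rat enzyme with fluorescent substrate; readout 0.33 h after dosing, loss of signal versus acetonitrile control. Initial duplicate single-point at 10 uM; actives rerun in concentration series.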
# [13] = target: human CYP1A1, CYP1A1 (gene 1543) (UniProt P04798); test: NVS_ADME_hCYP1A1: NovaScreen (NVS) CYP450-related Enzyme Activity (ADME) Assay for human CYP1A1 (AID 2283100; active = hit-call score of the fitted dose curve at least 0.9, where 1 is the maximum)
# Chain of human CYP1A1, CYP1A1 (gene 1543) (P04798 whole entry, looked up): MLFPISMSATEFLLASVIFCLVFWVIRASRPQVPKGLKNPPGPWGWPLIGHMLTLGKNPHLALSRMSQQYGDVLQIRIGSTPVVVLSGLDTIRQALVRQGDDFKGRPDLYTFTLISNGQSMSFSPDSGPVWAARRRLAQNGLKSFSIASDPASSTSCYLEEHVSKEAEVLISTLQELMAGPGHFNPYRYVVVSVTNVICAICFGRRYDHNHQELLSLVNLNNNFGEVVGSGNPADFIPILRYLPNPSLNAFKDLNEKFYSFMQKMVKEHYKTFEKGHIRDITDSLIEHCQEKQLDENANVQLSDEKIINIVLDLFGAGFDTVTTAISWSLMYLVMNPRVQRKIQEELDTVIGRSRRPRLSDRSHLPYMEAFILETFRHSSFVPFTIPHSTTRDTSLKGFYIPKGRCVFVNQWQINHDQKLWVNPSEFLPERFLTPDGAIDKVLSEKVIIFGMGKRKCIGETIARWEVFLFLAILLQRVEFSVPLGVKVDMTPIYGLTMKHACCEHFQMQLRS
# How it was run: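 Chemicals were first tested in duplicate at 10 uM, and those passing a 30% inhibition threshold were rerun as concentration series topping at 20 uM. Fluorescence read-out of recombinant enzyme turnover after 1 h, relative to acetonitrile.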
# [14] = target: rat CYP2A1, Cyp2a1 (gene 24894) (UniProt P11711); test: NVS_ADME_rCYP2A1: NovaScreen (NVS) CYP450-related Enzyme Activity (ADME) Assay for rat CYP2A1 (AID 2283114)
# Chain of rat CYP2A1, Cyp2a1 (gene 24894) (P11711 whole entry, looked up): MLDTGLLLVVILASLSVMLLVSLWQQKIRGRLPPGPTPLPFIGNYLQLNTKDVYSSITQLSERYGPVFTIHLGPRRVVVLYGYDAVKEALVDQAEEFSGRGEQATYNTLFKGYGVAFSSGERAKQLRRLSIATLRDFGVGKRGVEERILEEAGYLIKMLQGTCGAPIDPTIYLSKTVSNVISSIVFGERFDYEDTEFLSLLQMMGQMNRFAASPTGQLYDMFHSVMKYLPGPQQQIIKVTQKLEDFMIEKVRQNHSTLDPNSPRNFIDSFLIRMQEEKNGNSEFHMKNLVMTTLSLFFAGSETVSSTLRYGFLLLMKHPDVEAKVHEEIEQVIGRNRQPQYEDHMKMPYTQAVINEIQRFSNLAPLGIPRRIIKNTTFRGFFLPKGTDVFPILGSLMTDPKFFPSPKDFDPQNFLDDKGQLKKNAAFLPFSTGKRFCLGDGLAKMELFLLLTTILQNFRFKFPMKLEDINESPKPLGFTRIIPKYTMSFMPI
# How it was run: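 Recombinant rat CYP2A1, cell-free, fluorogenic substrate turnover read by fluorescence intensity 0.75 h after dosing. Primary screen at 10 uM in duplicate; actives rerun as concentration-response up to 20 uM; loss of signal versus acetonitrile control.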
# rat CYP2C6, gene 293989 = test: NVS_ADME_rCYP2C6: NovaScreen (NVS) CYP450-related Enzyme Activity (ADME) Assay for rat CYP2C6 (AID 2283120; active = hit-call score of the fitted dose curve at least 0.9, where 1 is the maximum)
# How it was run: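 Cell-free recombinant rat CYP2C6 with fluorogenic substrate, read by fluorescence 1 h after dosing; acetonitrile as negative control. Primary screen at 10 uM in duplicate, actives then in concentration-response up to 20 uM.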
# [15] = target: rat CYP2A2, Cyp2a2 (gene 24895) (UniProt P15149); test: NVS_ADME_rCYP2A2: NovaScreen (NVS) CYP450-related Enzyme Activity (ADME) Assay for rat CYP2A2 (AID 2283116; active = hit-call score of the fitted dose curve at least 0.9, where 1 is the maximum)
# How it was run: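 Cell-free recombinant rat CYP2A2 activity with fluorogenic substrate, fluorescence read 0.2 h after dosing. Chemicals screened at 10 uM in duplicate, hits then run in concentration-response up to 20 uM; signal loss versus acetonitrile baseline.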
# [16] = target: human CYP19A1, CYP19A1 (gene 1588) (UniProt P11511); test: NVS_ADME_hCYP19A1: NovaScreen (NVS) CYP450-related Enzyme Activity (ADME) Assay for human CYP19A1 (AID 2283098; active = hit-call score of the fitted dose curve at least 0.9, where 1 is the maximum;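 as to AC50: potency for inhibitors seen as loss of fluorescent enzyme signal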)
# Chain of human CYP19A1, CYP19A1 (gene 1588) (P11511 whole entry, looked up): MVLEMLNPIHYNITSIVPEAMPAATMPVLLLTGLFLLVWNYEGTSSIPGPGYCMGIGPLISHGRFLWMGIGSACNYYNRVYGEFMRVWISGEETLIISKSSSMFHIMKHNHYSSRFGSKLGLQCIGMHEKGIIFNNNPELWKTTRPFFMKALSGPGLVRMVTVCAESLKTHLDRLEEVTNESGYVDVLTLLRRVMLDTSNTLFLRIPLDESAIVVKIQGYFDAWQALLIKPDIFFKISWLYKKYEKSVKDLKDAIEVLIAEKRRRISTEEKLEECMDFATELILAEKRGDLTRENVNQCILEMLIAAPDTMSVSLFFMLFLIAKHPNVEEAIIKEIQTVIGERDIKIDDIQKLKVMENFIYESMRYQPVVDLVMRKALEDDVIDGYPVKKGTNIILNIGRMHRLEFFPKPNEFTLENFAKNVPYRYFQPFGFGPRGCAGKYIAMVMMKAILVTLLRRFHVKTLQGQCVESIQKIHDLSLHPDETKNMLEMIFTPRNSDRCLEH
# How it was run: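 Cell-free enzyme assay with recombinant protein and a specific fluorogenic substrate, read by fluorescence intensity 0.5 h after dosing. Primary screen ran in duplicate at 10 uM; actives were retested in concentration series. Loss of signal versus acetonitrile baseline.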
# [17] = target: Cytochrome P450 3A4 (Homo sapiens) (UniProt P08684); test: NVS_ADME_hCYP3A4: NovaScreen (NVS) CYP450-related Enzyme Activity (ADME) Assay for human CYP3A4 (AID 2283110; active = hit-call score of the fitted dose curve at least 0.9, where 1 is the maximum)
# Chain of Cytochrome P450 3A4 (Homo sapiens) (P08684 whole entry, looked up): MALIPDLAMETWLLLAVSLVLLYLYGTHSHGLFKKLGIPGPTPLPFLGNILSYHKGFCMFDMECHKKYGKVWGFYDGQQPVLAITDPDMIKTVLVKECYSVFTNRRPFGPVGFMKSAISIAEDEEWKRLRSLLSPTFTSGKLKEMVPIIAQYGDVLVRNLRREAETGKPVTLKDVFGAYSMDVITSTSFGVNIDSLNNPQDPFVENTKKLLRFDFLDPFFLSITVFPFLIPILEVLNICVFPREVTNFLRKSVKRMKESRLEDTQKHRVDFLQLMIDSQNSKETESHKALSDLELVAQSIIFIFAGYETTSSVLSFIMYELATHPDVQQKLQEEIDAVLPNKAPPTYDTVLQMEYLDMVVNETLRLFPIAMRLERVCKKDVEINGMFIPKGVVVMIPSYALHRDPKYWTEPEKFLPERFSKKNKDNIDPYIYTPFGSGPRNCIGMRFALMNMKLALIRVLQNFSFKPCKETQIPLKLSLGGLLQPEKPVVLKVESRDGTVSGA
# How it was run: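 Cell-free assay using insect-cell-expressed human CYP3A4 with a fluorogenic substrate; fluorescence intensity was read 0.33 hour after dosing. Loss of signal relative to acetonitrile vehicle indicated inhibition. Primary single-concentration screen at 10 uM, in duplicate, then concentration series.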
compound,measurement,setting,value
N#CSCSc1nc2ccccc2s1,AC50,[1],11.6 µM (active) and 9.68 µM (active)
same,AC50,[2],909 nM (active) and 2.23 µM (active)
same,AC50,[3],5.44 µM (active) and 10.9 µM (active)
same,AC50,[4],783 nM (active) and 1.76 µM (active)
same,AC50,[5],18.2 µM (active) and 10.5 µM (active)
same,AC50,[6],3.06 µM (active)
same,AC50,[7],1.87 µM (active)
same,AC50,[8],3.44 µM (active)
same,AC50,[9],1.99 µM (active) and 1.9 µM (active)
same,AC50,[10],1.77 µM (active) and 5.62 µM (active)
same,AC50,[11],4.76 µM (active)
same,AC50,[12],9.17 µM (active)
c1ccc2[nH]c(-c3cscn3)nc2c1,outcome,[1],inactive
same,outcome,[2],inactive
same,outcome,[3],inactive
same,outcome,[4],inactive
same,outcome,[5],inactive
same,AC50,[13],4.65 µM (active)
same,AC50,[8],2.47 µM (active)
O=C(O)c1ccccc1,outcome,[1],inactive
same,outcome,[2],inactive
same,outcome,[3],inactive
same,outcome,[4],inactive
same,outcome,[5],inactive
same,outcome,[6],inactive
CCCN(CCC)c1c([N+](=O)[O-])cc(C(F)(F)F)c(N)c1[N+](=O)[O-],AC50,[1],31.7 µM (active)
same,AC50,[2],15 µM (active)
same,AC50,[3],20 µM (active)
same,AC50,[4],21 µM (active)
same,AC50,[5],14.7 µM (active)
same,AC50,[8],6.02 µM (active)
CCOC(=O)NCCOc1ccc(Oc2ccccc2)cc1,outcome,[1],inactive
same,AC50,[2],15.6 µM (active)
same,AC50,[3],30 µM (active)
same,AC50,[4],16.2 µM (active)
same,AC50,[5],20 µM (active)
same,AC50,[9],1.98 µM (active)
same,AC50,[10],10 µM (active)
same,AC50,[11],0.816 µM (active)
CCCCOC(=O)[C@@H](C)Oc1ccc(Oc2ccc(C(F)(F)F)cn2)cc1,outcome,[1],inactive
same,outcome,[2],inactive
same,outcome,[3],inactive
same,outcome,[4],inactive
same,outcome,[5],inactive
same,outcome,[11],inactive
C#CCOC(=O)[C@@H](C)Oc1ccc(Oc2ncc(Cl)cc2F)cc1,outcome,[1],inactive
same,outcome,[2],inactive
same,outcome,[3],inactive
same,outcome,[4],inactive
same,outcome,[5],inactive
same,AC50,[13],2.24 µM (active)
same,AC50,[7],0.777 µM (active)
same,AC50,[8],1.64 µM (active)
same,AC50,[11],1.5 µM (active)
same,outcome,[14],inactive
same,AC50,[12],1.1 µM (active)
same,AC50,"rat CYP2C6, gene 293989",0.31 µM (active)
C#C[C@]1(O)CC[C@H]2[C@@H]3CCC4=CC(=O)CC[C@@H]4[C@H]3CC[C@@]21CC,outcome,[1],inactive
same,outcome,[2],inactive
same,AC50,[3],6.98 µM (active)
same,outcome,[4],inactive
same,outcome,[5],inactive
same,AC50,[11],1.24 µM (active)
COc1nc(C)nc(NC(=O)NS(=O)(=O)c2ccccc2OCCCl)n1,outcome,[1],inactive
same,outcome,[2],inactive
same,outcome,[3],inactive
same,outcome,[4],inactive
same,outcome,[5],inactive
same,AC50,[9],1.07 µM (active)
same,AC50,[11],0.0177 µM (active)
CCOC(=O)C(C)Oc1ccc(Oc2nc3ccc(Cl)cc3o2)cc1 (configuration not stated),outcome,[1],inactive
same,outcome,[2],inactive
same,outcome,[3],inactive
same,AC50,[4],32 µM (active)
same,outcome,[5],inactive
same,outcome,[8],inactive
same,AC50,[11],10 µM (active)
same,AC50,[15],2 µM (active)
CCCCCOC(=O)COc1cc(N2C(=O)C3=C(CCCC3)C2=O)c(F)cc1Cl,outcome,[1],inactive
same,outcome,[2],inactive
same,outcome,[3],inactive
same,AC50,[4],14.3 µM (active)
same,outcome,[5],inactive
same,AC50,[8],1.29 µM (active)
same,outcome,[10],inactive
same,AC50,[11],4.42 µM (active)
same,outcome,[14],inactive
O=C(c1ccc(O)cc1O)c1ccc(O)cc1O,outcome,[1],inactive
same,outcome,[2],inactive
same,outcome,[3],inactive
same,AC50,[4],20 µM (active)
same,outcome,[5],inactive
same,AC50,[16],5.78 µM (active) and 5.75 µM (active) and 7.34 µM (active)
same,AC50,[7],6.26 µM (active)
same,AC50,[8],4.04 µM (active)
same,AC50,[17],5.88 µM (active)
same,AC50,[11],6.3 µM (active)
CCCCC(CC)CN1C(=O)C2C3C=CC(C3)C2C1=O (configuration not stated),outcome,[1],inactive
same,AC50,[2],15.3 µM (active)
same,outcome,[3],inactive
same,AC50,[4],32.7 µM (active)
same,AC50,[5],20 µM (active)
same,outcome,[16],inactive
same,AC50,[8],5.57 µM (active)
same,AC50,[17],3 µM (active)
same,AC50,[11],8.18 µM (active)
CCN(Cc1c(F)cccc1Cl)c1c([N+](=O)[O-])cc(C(F)(F)F)cc1[N+](=O)[O-],outcome,[1],inactive
same,AC50,[2],8.35 µM (active)
same,AC50,[3],8.25 µM (active)
same,AC50,[4],20 µM (active)
same,AC50,[5],11.4 µM (active)
same,AC50,[11],10 µM (active)
